Reference: PubChem BioAssay (NCATS)
Records with an inconclusive call do not appear. Active and inactive are the calls of the source. Unless noted, calls come from the whole dose curve; as a rule, active = well fitted curve in the direction sought with a large enough effect; inconclusive = small, poorly fitted or top-dose-only effect, or another doubt; inactive = no such curve, though single readings can be large; an effect the other way counts as inactive or inconclusive.

Experiments:
[1] = target: Lysosomal acid glucosylceramidase (Homo sapiens) (UniProt P04062); assay: Glucocerebrosidase-p2 (AID 348; in the data active = potency below about 10 µM; note: potency is the fitted concentration of half-maximal effect); conditions: purified GBA, blue fluorogenic substrate, 40 min
Lysosomal acid glucosylceramidase (Homo sapiens), sequence (P04062 whole entry, looked up): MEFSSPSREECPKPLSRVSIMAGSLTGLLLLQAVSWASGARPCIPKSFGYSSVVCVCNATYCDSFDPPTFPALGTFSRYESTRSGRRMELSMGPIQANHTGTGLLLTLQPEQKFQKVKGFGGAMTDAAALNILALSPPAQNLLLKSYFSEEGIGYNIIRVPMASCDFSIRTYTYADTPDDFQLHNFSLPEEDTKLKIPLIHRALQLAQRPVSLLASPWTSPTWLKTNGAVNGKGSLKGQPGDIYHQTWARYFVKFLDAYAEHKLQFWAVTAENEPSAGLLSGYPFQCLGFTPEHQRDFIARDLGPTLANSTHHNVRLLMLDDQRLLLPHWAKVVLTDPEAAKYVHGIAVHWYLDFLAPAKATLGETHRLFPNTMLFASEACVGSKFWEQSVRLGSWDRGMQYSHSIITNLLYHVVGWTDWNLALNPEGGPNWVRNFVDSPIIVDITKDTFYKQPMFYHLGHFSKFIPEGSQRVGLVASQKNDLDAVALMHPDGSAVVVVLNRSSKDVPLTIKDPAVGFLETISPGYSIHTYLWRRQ
Outline: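 Compounds titrated from 0.6 nM upwards against 0.2 nM enzyme in pH 5.9 citric acid/KH2PO4, taurocholate, tween-20; blue fluorogenic substrate 80 uM, 40 min room temperature, stopped and read Ex 365/Em 440 for AC50.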

[2] = AP1 Signaling Pathway (AID 357; active = well fitted curve in either direction with a large enough effect, not every such curve was filed as active;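 note: ME-180 reporter cells stimulated with EGF at its EC50 level; % is set by controls: 0 for no effect and ±100 for the full control effect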); conditions: ME-180 AP-1-bla reporter, EGF-induced, beta-lactamase ratio, 5 h; at 7.69 µM (top of the series) unless noted
Outline: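 A ratiometric CCF4 readout (405 nm excitation; 460 and 530 nm emission) quantified AP-1-driven beta-lactamase in ME-180 cells after 5 h with compound and EC50 EGF; AC50 values were derived for activators and inhibitors.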

[3] = target: Cytochrome P450 1A2 (Homo sapiens) (UniProt P05177); assay: p450-cyp1a2 (AID 410; calls by dose curve; note: potency is the fitted concentration of half-maximal effect;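 for activity change, negative = inhibition: -100% = full effect of reference inhibitor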); conditions: recombinant CYP1A2, luciferin-ME demethylation, luminescence; series mostly up to 57 µM
Cytochrome P450 1A2 (Homo sapiens), sequence (P05177 whole entry, looked up): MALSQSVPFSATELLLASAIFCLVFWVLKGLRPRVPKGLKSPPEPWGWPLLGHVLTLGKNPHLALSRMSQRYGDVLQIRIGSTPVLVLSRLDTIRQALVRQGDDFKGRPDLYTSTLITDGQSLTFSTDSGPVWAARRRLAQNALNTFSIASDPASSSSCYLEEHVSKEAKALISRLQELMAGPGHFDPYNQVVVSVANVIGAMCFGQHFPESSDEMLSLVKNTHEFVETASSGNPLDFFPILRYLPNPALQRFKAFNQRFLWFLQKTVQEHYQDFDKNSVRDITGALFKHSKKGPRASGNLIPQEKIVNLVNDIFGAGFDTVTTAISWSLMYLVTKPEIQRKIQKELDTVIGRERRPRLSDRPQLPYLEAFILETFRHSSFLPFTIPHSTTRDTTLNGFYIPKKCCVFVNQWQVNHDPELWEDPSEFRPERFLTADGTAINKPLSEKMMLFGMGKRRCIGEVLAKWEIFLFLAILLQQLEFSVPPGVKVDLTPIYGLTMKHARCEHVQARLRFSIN
Outline: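 Luminescent readout of luciferin formed from Luciferin-ME by human CYP1A2; data normalized against complete inhibition by 57 uM furafylline. Enzyme 20nM, substrate 100uM at Km, 100mM KPO4 buffer, 60 min reaction at room temperature.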

[4] = NFAT Signaling Pathway (AID 444; active = well fitted curve in either direction with a large enough effect, not every such curve was filed as active;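 note: carbachol stimulus at about its EC50 of 1 µM final; % is set by controls: 0 for no effect and ±100 for the full control effect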); conditions: Jurkat NFAT-bla M1, carbachol, beta-lactamase ratio, 5 h; at 7.69 µM (top of the series) unless noted
Outline: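 Jurkat cells carrying an NFAT-driven β-lactamase reporter and co-transfected muscarinic M1 receptor were treated with compound plus carbachol (1 uM final, an EC50 level) for 5 h at 37 °C. CCF4 loading followed for 1 h at RT; 460/530 nm ratio gave %activity.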

[5] = Stat Signaling Pathway (AID 446; active = well fitted curve in either direction with a large enough effect, not every such curve was filed as active;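 note: ME-180 cervical cancer cells given 40 pM IL-6 alongside compound; SIE-controlled beta-lactamase reporter measured as 460/530 nm FRET emission ratio; % is set by controls: 0 for no effect and ±100 for the full control effect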); conditions: ME-180 SIE beta-lactamase reporter, IL-6 stimulated, 5 h; at 7.69 µM (top of the series) unless noted
Outline: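 ME-180 SIE-bla cells; overnight plating; cpd + IL-6 40 pM, 5 h, 37 C; LiveBLAzer 2.5 h RT; 460/530 nm emission ratio. Normalized to 300 pM IL-6 and 125 nM JAK inhibitor controls.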

[6] = target: Glucocorticoid receptor (Homo sapiens) (UniProt P04150); assay: GR-GFP Redistribution (AID 450;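 active = compounds whose dose series gives a full or clear partial fitted curve of increased nuclear translocation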; note: potency is the fitted concentration of half-maximal effect); conditions: U2OS GR-GFP nuclear translocation, laser cytometry, 2 h
Glucocorticoid receptor (Homo sapiens), sequence (P04150 whole entry, looked up, the tested form may be a part): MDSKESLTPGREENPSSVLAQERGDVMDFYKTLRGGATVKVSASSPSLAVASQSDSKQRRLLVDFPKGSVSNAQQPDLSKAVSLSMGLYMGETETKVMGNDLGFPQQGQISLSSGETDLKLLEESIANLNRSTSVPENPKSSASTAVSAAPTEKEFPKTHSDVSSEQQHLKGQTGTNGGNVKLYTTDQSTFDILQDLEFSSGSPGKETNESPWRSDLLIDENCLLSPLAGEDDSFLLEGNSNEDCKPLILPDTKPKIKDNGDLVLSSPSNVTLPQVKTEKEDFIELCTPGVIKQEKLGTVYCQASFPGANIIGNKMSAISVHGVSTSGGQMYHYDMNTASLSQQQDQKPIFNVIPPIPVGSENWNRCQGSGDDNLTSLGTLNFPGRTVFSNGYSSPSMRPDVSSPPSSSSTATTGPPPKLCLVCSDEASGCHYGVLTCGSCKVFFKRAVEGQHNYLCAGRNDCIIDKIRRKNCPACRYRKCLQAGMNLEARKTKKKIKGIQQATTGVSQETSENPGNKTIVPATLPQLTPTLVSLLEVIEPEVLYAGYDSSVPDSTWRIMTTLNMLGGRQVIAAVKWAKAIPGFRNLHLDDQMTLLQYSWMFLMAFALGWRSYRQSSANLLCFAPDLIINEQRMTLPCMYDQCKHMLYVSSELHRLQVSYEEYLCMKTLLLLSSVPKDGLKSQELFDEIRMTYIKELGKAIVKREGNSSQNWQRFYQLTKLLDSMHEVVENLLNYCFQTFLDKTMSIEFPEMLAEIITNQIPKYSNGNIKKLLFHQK

[7] = target: Glucocorticoid receptor (Homo sapiens) (UniProt P04150); assay: GR-EFC Redistribution (AID 451; calls by dose curve; note: potency is the fitted concentration of half-maximal effect); conditions: CHO-K1 GR-EFC translocation, beta-gal luminescence, 2 h
Outline: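 CHO-K1 cells stably expressing nuclear-localized β-gal enzyme acceptor and GR fused C-terminally to the enzyme donor fragment; ligand-driven nuclear translocation restores β-gal by complementation. Compounds titrated up to 46 uM final, 2 h at 37 °C; luminescence read.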

[8] = target: Mitogen-activated protein kinase 10 (Mus musculus) (UniProt Q61831); assay: JNK3 AlphaScreen Assay (AID 530; active = well fitted curve in either direction with a large enough effect, not every such curve was filed as active;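 note: kinase came from lysate of stimulated human HepG2 cells; signal reports phosphorylation of biotinylated GST-cJun 1-79 at Ser73 with 10 µM ATP; % is set by controls: 0 for no effect and ±100 for the full control effect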); conditions: JNK3 lysate, c-Jun phosphorylation; series mostly up to 57.1 µM
Outline: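 Inhibitors reduce antibody binding to phosphorylated biotin-cJun, lowering AlphaScreen luminescence. Lysates from HepG2 cells pre-activated by IL-1beta plus TNF-alpha supplied JNK3; compounds were titrated.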

[9] = target: 3',5'-cyclic-AMP phosphodiesterase 4B (Homo sapiens) (UniProt Q07343); assay: qHTS Assay for Inhibitors of PDE-IV (AID 607; active = well fitted activation curve with a large enough effect in the main read-out, with a control signal flat, not every such curve was filed as active; note: % of control where 0% means no effect); conditions: HEK293 ACTOne CNG channel cells, membrane potential fluorescence; series mostly up to 22.9 µM
3',5'-cyclic-AMP phosphodiesterase 4B (Homo sapiens), sequence (Q07343 whole entry, looked up): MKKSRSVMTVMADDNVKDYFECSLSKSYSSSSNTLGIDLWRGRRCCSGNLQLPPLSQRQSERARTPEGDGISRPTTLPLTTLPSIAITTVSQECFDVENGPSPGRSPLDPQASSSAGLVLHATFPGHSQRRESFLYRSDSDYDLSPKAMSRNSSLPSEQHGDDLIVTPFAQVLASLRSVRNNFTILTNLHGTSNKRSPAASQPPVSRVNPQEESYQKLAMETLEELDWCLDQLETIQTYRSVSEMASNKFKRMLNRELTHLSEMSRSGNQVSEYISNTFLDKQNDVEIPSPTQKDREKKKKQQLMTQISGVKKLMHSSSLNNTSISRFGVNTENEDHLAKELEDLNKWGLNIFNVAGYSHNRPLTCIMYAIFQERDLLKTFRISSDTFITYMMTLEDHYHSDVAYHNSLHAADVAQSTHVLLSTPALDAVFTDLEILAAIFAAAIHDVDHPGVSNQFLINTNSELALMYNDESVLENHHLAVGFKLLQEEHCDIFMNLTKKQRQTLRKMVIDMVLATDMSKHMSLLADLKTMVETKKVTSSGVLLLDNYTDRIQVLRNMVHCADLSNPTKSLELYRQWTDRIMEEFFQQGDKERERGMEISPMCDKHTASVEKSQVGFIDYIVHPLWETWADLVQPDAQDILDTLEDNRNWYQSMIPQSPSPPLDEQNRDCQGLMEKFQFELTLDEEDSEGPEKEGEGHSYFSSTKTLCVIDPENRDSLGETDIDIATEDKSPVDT
Outline: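 ACTOne HEK293 cells carry a modified cAMP-gated CNG channel and express endogenous PDE4; plated 1000 cells/well, compounds up to 22.9 uM final. Membrane-potential dye fluorescence (ex 535/em 590) was read; parental cells received 10 uM forskolin + 100 uM RO 20-1724.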

[10] = target: Cytochrome P450 2C9 (Homo sapiens) (UniProt P11712); assay: qHTS Assay for Inhibitors and Substrates of Cytochrome P450 2C9 (AID 883); conditions: recombinant CYP2C9, luciferin-H luminescence, 60 min; series mostly up to 57.1 µM; note: % is set by controls: 0 for no effect and ±100 for the full control effect; nearly all actives have a fitted effect of over 60% in size
Cytochrome P450 2C9 (Homo sapiens), sequence (P11712 whole entry, looked up): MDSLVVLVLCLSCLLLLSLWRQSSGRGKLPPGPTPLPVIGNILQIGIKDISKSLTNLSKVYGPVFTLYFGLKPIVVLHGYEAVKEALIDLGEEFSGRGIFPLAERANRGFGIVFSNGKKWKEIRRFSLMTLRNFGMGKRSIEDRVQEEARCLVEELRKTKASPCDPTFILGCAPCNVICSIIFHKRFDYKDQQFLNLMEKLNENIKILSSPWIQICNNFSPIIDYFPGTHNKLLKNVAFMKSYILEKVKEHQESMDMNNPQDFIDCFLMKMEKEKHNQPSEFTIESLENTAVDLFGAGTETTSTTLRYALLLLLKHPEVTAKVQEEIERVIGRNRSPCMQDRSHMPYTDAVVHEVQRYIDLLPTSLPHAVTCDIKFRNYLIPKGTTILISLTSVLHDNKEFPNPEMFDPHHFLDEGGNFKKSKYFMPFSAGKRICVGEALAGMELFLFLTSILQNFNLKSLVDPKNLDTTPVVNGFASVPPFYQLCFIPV
Outline: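 CYP2C9 deoxyluciferin hydroxylation, 37C, 60 min with NADPH regeneration; 10nM enzyme, 100uM Luciferin-H (KM). Glo detection reagent stopped reaction; luminescence normalized to sulphaphenazole (57uM) full inhibition.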

[11] = target: Cytochrome P450 3A4 (Homo sapiens) (UniProt P08684); assay: qHTS Assay for Activators of Cytochrome P450 3A4 (AID 885); conditions: recombinant CYP3A4, Luciferin-PPXE luminescence, 60 min; series mostly up to 57.1 µM; note: nearly all actives have a fitted effect of over 65% in size
Cytochrome P450 3A4 (Homo sapiens), sequence (P08684 whole entry, looked up): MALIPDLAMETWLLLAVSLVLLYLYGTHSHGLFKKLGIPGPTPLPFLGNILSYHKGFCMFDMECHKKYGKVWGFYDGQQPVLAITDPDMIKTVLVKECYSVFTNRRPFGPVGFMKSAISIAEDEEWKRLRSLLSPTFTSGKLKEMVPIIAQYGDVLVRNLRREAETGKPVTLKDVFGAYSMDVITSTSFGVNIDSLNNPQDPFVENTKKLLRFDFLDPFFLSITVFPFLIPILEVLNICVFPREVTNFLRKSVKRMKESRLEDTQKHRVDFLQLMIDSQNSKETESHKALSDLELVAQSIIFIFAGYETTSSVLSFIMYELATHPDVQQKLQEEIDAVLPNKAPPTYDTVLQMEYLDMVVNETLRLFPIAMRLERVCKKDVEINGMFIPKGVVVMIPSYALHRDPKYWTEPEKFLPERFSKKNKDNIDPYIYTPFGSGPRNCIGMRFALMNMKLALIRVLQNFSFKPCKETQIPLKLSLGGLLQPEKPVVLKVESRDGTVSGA
Outline: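 20nM CYP3A4 + 25uM Luciferin-PPXE (=KM), 200mM KPO4; cpd 10 min RT; NADPH regen, 60 min RT; stop w/ detection buffer, 20 min; luminescence. Normalized to 57 uM ketoconazole.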

[12] = qHTS Assay for Lipid Storage Modulators (AID 1519; calls by dose curve); conditions: Drosophila S3 cells, BODIPY lipid droplet/cell ratio, laser cytometry, cells loaded with oleic acid; for activity change, negative = inhibition: at 57.5 µM (top of the series)
Outline: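 Cells seeded at 5,000 per well were treated with compounds over a concentration series and loaded with oleic acid (400 uM, as added). Lipid droplet fluorescence (488 nm excitation, 500-530 nm channel) was read by laser-scanning cytometry and normalized to 20 uM Triacsin C.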

[13] = target: Dual specificity protein kinase CLK4 (Homo sapiens) (UniProt Q9HAZ1); assay: qHTS Assay for Inhibitors of CDC-like Kinase 4 (Kinase-Glo Assay) (AID 1770); conditions: recombinant Clk4, Kinase-Glo ATP depletion luminescence; series mostly up to 66.7 µM; note: % is set by controls: 0 for no effect and ±100 for the full control effect; nearly all actives have a fitted effect of over 65% in size
Dual specificity protein kinase CLK4 (Homo sapiens), sequence (Q9HAZ1 whole entry, looked up): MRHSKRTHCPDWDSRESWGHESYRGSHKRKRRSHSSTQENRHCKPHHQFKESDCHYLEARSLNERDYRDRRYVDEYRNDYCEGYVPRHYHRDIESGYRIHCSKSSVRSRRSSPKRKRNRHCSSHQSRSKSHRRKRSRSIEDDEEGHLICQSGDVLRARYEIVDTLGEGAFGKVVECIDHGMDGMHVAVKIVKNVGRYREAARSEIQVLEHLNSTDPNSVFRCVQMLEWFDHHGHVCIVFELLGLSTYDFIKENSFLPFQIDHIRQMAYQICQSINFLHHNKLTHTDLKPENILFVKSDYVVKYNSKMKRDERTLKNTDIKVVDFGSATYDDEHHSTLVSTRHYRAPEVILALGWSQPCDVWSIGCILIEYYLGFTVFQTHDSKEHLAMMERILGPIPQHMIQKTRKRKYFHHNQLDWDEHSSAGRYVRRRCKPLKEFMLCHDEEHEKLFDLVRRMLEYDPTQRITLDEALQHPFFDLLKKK
Outline: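 Recombinant human Clk4 (25 nM) phosphorylated RS repeat peptide (100 uM) with 1 uM ATP in Tris pH 7.5/MgCl2/EGTA/DTT/Triton buffer for 4.5 h at room temperature. Residual ATP was quantified by Kinase-Glo luciferase luminescence.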

[14] = target: Dual specificity protein kinase CLK4 (Homo sapiens) (UniProt Q9HAZ1); assay: qHTS Assay for Inhibitors of CDC-like Kinase 4 (ADP-FP Assay) (AID 1795); conditions: Transcreener ADP fluorescence polarization; series mostly up to 50 µM; note: % is set by controls: 0 for no effect and ±100 for the full control effect; nearly all actives have a fitted effect of over 60% in size
Outline: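 Recombinant human Clk4 (6.25 nM) phosphorylated RS repeat peptide (100 uM) with 1 uM ATP in Tris pH 7.5/MgCl2/EGTA/DTT/Triton buffer for one hour. ADP was quantified by Transcreener competitive fluorescence polarization against an ADP calibration curve.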

[15] = target: Ubiquitin carboxyl-terminal hydrolase 1 (Homo sapiens) (UniProt O94782); assay: Inhibitors of USP1/UAF1: Pilot qHTS (AID 504865); conditions: purified USP1/UAF1, Ub-rhodamine cleavage fluorescence; series mostly up to 54.9 µM;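 note: rhodamine fluorescence freed from ubiquitin-rhodamine substrate followed over time; top concentration of the series differs between compounds; % is set by controls: 0 for no effect and ±100 for the full control effect; nearly all actives have a fitted effect of over 35% in size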
Ubiquitin carboxyl-terminal hydrolase 1 (Homo sapiens), sequence (O94782 whole entry, looked up): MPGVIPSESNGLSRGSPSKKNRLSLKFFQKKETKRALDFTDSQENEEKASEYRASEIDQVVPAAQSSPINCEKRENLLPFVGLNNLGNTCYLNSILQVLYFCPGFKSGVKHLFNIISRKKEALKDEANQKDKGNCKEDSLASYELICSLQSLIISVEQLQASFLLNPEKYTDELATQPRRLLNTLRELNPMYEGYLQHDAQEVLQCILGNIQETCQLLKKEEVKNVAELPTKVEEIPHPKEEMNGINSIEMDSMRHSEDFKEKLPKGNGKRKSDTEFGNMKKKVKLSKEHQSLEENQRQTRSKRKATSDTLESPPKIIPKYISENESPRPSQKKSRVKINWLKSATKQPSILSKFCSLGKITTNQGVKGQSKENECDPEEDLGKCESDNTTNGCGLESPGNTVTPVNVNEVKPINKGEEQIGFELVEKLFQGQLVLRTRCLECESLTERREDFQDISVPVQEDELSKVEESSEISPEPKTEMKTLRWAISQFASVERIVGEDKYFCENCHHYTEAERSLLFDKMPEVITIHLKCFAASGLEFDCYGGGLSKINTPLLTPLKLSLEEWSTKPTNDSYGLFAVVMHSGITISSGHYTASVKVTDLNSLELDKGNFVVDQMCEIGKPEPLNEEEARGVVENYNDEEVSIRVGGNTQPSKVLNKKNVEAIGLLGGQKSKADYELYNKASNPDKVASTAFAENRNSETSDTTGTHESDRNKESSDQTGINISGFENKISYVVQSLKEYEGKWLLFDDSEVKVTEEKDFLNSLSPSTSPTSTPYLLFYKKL
Outline: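 USP1/UAF1 complex (1nM) preincubated with compound 15 min at room temperature, then Ub-Rho substrate (150nM final) added. Fluorescence read kinetically at 480/540 nm, 6 reads every 60 seconds. Buffer: 50mM HEPES pH 7.8, 0.5mM EDTA, 0.1 mg/ml BSA, 1mM TCEP, 0.01% Tween-20.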

[16] = Primary qHTS for small molecule stabilizers of the endoplasmic reticulum resident proteome: Secreted ER Calcium Modulated Protein (SERCaMP) assay (AID 1508630); conditions: SH-SY5Y GLuc-SERCaMP (Gaussia luciferase released on ER calcium loss) secretion, thapsigargin, luminescence; series mostly up to 38.4 µM; note: % is set by controls: 0 for no effect and ±100 for the full control effect
Outline: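 GLuc-SERCaMP-expressing SH-SY5Y cells, pretreated 16 h with compound, are challenged with thapsigargin to empty ER calcium stores; after 4 h, coelenterazine is added directly to the medium and luminescence is imaged.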

[17] = target: Dual specificity protein kinase CLK4 (Homo sapiens) (UniProt Q9HAZ1); assay: qHTS Assay for Inhibitors of CDC-like Kinase 4 (ADP-Glo Assay) (AID 1771); conditions: recombinant CLK4, ADP-Glo luminescence; series mostly up to 80 µM; note: % is set by controls: 0 for no effect and ±100 for the full control effect; nearly all actives have a fitted effect of over 70% in size
Outline: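 Luminescence from ADP-Glo reports ADP produced by 25 nM Clk4 acting on 100 uM RS repeat peptide with 1 uM ATP over 1 hr at room temperature; residual ATP is depleted before ADP is converted to ATP for detection.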

[18] = measured here: cell count channel max response
[19] = measured here: lipid channel max response

CN(C)c1ncc2nc(-c3cc(F)cc(F)c3)c(=O)n(CCC#N)c2n1
inactive: Potency [1] > 11.4 µM | activity change, negative = inhibition [2] 4.37% | Potency [3] | activity change, negative = inhibition [4] 29.2% | activity, negative = inhibition [5] 2.22% | Potency [6] > 9.22 µM | Potency [7] > 46 µM | outcome [8] | Potency [9] | Potency [10] | Potency [11] | activity change, negative = inhibition [12] 3.22% | Potency [13] | Potency [14] | Potency [15] | Potency [16]
21.3%: max response [12, 19]
19.6%: max response [12, 18]

CN(C)Cc1ccccc1-c1nc(NCc2cccs2)c2ccccc2n1
active: Potency [3] 1 µM
15.9%: max response [12, 19]
inactive: Potency [1] > 11.4 µM | activity change, negative = inhibition [2] 25.7% | activity change, negative = inhibition [4] -24.9% | activity, negative = inhibition [5] 15.6% | Potency [7] > 46 µM | outcome [8] | Potency [11] | activity change, negative = inhibition [12] -0.128% | Potency [13] | Potency [14] | Potency [15] | Potency [16]
16.9%: max response [12, 18]

COCCn1c(=O)c(C)nc2cnc(Oc3ccccc3)nc21
23.5%: max response [12, 18]
27.5%: max response [12, 19]
inactive: Potency [1] > 11.4 µM | activity change, negative = inhibition [2] -9.67% | activity change, negative = inhibition [4] -4.22% | activity, negative = inhibition [5] -12.4% | Potency [6] > 9.22 µM | outcome [8] | Potency [9] | Potency [11] | activity change, negative = inhibition [12] 4.7% | Potency [13] | Potency [17] | Potency [15] | Potency [16]
